In the supplement of paper PMC3334620:
Over roughly 33,000 sequences, “E-score (-0.5 to 0.5)” has its median near -0.011; the highest 2% begin near 0.28. The sample holds the highest values, similar sequences and a random draw of the others, so the mix is not that of the screen.

Each sequence was assayed against T1, Gcr1 (UniProt P07261) (assay: PBM E-score (8-mer binding enrichment) (E-score (-0.5 to 0.5)); higher = stronger / more preferred TF binding). Conditions: protein concentration: 100 nM; construct: GST-full length.
T1 sequence: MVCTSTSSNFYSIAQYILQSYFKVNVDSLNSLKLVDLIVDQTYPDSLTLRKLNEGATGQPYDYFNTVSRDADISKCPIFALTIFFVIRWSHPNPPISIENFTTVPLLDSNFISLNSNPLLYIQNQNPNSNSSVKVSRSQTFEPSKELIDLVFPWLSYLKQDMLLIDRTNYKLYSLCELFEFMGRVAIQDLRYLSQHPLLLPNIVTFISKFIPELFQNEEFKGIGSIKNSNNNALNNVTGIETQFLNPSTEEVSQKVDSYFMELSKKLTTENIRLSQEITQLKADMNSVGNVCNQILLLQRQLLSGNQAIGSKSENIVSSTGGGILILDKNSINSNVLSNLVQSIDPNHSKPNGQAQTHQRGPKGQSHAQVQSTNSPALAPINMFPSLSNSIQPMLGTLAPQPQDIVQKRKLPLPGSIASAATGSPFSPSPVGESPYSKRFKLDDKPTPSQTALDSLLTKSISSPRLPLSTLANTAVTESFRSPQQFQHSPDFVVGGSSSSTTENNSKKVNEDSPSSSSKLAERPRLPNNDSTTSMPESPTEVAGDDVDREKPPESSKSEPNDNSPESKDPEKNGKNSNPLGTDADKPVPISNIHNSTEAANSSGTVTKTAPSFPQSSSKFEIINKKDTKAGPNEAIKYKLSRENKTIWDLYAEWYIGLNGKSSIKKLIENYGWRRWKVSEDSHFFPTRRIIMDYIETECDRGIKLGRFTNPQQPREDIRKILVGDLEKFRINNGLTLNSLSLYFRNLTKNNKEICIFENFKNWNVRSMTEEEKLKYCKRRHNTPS
Experimental: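 Universal 'all 10-mer' protein binding microarrays (Agilent AMADID 015681) probed with GST-tagged S. cerevisiae TFs (full-length or DBD) made by in vitro transcription/translation (PURExpress), about 100-200 nM. Bound TF was detected with fluorescent anti-GST. Each ungapped 8-mer (which stands for itself and its reverse complement) is scored by the PBM enrichment score (E-score), a modified Wilcoxon-Mann-Whitney statistic from -0.5 to +0.5, computed with the Universal PBM Analysis Suite. Scale: above 0.35 generally sequence-specific binding.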

| Sequence | PBM E-score |
| --- | --- |
| GCCAGGTA | 0.0834 |
| ACGTAGCT | 0.282 |
| ATGGATAG | -0.00601 |
| TGCTGGAA | 0.136 |
| AGCAGCAA | 0.0994 |
| CTTATAAA | 0.291 |
| AGAGCCAA | -0.13 |
| AAAAGTAT | -0.0691 |
| AGTAGAAG | 0.327 |
| CAACCCAG | 0.00319 |
| CGCACCCA | 0.236 |
| CTTCCTTA | 0.153 |
| AGGACGCA | 0.0414 |
| AACTGGAG | 0.115 |
| TGTAGCAA | -0.0217 |
| CATTAAAA | 0.306 |
| CAGCTGCA | -0.0536 |
| ACGGAAGA | 0.0748 |
| GGGCTCGA | -0.0878 |
| CGGCTCAA | 0.00705 |
| GAGCGTGC | -0.1 |
| GCCGTCCC | -0.0711 |

| Sequence | PBM E-score |
| --- | --- |
| TGGATTAA | 0.0316 |
| ATTTGGAA | 0.373 |
| ATCCTGAA | 0.31 |
| ATAAGAAC | 0.269 |
| GAACGCTA | -0.111 |
| GCGGAAGA | -0.195 |
| ATAAGCTA | -0.078 |
| ATAAGACG | 0.192 |
| GAACCCCA | 0.344 |
| GCCTCTAA | 0.265 |
| TCCGACAA | -0.0648 |
| CGTGGAAC | -0.113 |
| GAAGCCTC | 0.283 |
| CCCGCGAC | -0.167 |
| GAACCCGA | 0.195 |
| AAACCAGA | 0.0613 |
| ACGCGCCC | 0.352 |
| AAGGTGCA | -0.0118 |
| GCTGCCAA | 0.31 |
| CGAAGTAC | -0.022 |
| GGACCGAA | 0.0294 |
| CATGCGTC | -0.0513 |

| Sequence | PBM E-score |
| --- | --- |
| AAAGCTAA | -0.0138 |
| TATTTGGA | 0.313 |
| AAGGCGGT | 0.00689 |
| ATGCTACG | 0.0159 |
| ACAAGATA | 0.102 |
| GGGGACCA | 0.194 |
| ACCTATAG | 0.161 |
| AGTGGATG | 0.394 |
| CTCGGCGC | 0.159 |
| GCAAAGAA | 0.00261 |
| ACTTCCTG | 0.319 |
| AAACCAAA | 0.066 |
| AGGTATCC | 0.28 |
| ATCCGCTC | 0.0142 |
| AGGCACCT | 0.16 |
| CGAACCAC | 0.0103 |
| CATTTACG | 0.0351 |
| GAGGACGA | -0.0483 |
| CCTTCTAC | 0.0671 |
| ATTTGGAC | 0.166 |
| ATCGAGGC | -0.0857 |
| TCCTCTAA | 0.282 |

| Sequence | PBM E-score |
| --- | --- |
| GTAGGATA | -0.109 |
| CCCGGATC | 0.256 |
| GGGCTCAC | -0.096 |
| CTTCCTAA | 0.294 |
| ATGGATGC | 0.389 |
| GATGCCCC | 0.248 |
| CCCCCGGC | -0.0149 |
| ACACTTAG | -0.0488 |
| AACAGGAC | 0.162 |
| CGTTCTAG | 0.0647 |
| CGCTTTCC | -0.0681 |
| AAATGCTT | -0.208 |
| GCCAGCTA | -0.135 |
| AGTTTAAT | 0.0173 |
| AAGACGCG | 0.278 |
| AGGGTTCG | -0.0648 |
| CTCATCAG | 0.0338 |
| TACACAGA | -0.106 |
| CCCTCAGC | -0.0815 |
| AATCCGTC | -0.0275 |
| ATTCCTAC | 0.0721 |
